# Measured values reported in the supplement of paper PMC10849652.
# Targets with a hit are over-represented here; the source holds about 7,900 in all. About 0.6% of all pairs of compound and target were hits.
# Compound: CCCCN(Cc1ccc(C(=O)NO)cc1)C(=O)Nc1ccccc1 [Nexturastat A]
# Assay: log2 fold change, soluble protein after heating vs DMSO (PISA); higher = thermal stabilisation; K562 cells, 10 uM, 30 min; active = over 0.2 and 3.5 SD of the protein, either way, in both replicates (recomputed)
# Outline: (§1)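 K562 cells at 2×10^6 cells/mL were treated with 10 μM compound for 30 min. Aliquots were heated for 3 min across 48°C-58°C, pooled, and extracted in PBS with 0.5% NP-40 at 4°C; soluble protein was the supernatant after 21,000xg for 90 min. Soluble protein was quantified by TMTpro 16plex LC-MS/MS with channel sums equalised, and reported as log2 fold change in thermal stability against DMSO controls, with values from duplicates.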
# Sequence of UniProt P05543 (P05543 whole entry, looked up): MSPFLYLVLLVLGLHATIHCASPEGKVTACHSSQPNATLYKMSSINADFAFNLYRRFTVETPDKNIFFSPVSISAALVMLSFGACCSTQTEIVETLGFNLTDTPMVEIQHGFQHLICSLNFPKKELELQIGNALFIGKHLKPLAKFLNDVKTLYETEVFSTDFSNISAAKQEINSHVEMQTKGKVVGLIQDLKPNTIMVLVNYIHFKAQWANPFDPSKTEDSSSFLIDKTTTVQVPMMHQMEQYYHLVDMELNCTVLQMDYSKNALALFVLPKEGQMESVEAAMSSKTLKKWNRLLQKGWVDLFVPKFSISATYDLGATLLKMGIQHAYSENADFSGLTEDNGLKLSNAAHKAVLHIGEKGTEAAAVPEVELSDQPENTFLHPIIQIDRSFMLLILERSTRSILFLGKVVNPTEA
# Sequence of UniProt P49756 (P49756 whole entry, looked up): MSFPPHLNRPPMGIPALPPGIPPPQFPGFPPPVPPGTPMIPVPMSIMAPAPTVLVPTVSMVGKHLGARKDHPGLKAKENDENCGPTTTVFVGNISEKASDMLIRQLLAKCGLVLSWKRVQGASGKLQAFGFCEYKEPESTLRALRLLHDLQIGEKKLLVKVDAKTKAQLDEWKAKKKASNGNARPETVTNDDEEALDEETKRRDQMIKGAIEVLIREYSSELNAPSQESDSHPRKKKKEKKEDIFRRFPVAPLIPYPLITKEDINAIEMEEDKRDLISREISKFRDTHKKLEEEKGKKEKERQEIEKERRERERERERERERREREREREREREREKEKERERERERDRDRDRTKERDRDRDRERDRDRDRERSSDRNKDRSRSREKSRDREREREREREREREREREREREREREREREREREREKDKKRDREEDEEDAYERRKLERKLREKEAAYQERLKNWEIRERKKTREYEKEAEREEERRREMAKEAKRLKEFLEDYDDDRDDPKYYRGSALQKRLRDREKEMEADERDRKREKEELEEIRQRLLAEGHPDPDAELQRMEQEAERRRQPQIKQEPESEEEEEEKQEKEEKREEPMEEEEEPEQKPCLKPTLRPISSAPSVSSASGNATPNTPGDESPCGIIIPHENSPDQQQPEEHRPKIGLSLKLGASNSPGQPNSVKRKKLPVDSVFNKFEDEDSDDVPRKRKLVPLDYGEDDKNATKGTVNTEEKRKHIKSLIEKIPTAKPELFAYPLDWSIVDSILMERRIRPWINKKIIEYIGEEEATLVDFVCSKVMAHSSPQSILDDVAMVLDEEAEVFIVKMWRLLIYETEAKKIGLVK
# Sequence of UniProt P27694 (P27694 whole entry, looked up): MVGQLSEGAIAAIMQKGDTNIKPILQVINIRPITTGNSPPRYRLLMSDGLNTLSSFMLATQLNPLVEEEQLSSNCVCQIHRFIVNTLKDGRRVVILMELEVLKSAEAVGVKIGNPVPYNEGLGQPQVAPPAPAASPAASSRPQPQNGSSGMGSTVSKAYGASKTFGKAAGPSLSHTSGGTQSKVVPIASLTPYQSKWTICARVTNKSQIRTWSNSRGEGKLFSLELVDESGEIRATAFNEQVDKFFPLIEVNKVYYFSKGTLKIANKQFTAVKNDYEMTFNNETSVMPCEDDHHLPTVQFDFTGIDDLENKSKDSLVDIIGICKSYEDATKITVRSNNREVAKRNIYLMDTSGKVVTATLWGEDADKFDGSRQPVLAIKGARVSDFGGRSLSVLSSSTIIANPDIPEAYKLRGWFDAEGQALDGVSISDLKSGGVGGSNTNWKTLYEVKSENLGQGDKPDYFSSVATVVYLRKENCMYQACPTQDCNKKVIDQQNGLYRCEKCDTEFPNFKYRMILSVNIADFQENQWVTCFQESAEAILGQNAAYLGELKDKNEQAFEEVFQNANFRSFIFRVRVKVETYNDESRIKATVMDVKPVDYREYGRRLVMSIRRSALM
# Sequence of UniProt Q96ER3 (Q96ER3 whole entry, looked up): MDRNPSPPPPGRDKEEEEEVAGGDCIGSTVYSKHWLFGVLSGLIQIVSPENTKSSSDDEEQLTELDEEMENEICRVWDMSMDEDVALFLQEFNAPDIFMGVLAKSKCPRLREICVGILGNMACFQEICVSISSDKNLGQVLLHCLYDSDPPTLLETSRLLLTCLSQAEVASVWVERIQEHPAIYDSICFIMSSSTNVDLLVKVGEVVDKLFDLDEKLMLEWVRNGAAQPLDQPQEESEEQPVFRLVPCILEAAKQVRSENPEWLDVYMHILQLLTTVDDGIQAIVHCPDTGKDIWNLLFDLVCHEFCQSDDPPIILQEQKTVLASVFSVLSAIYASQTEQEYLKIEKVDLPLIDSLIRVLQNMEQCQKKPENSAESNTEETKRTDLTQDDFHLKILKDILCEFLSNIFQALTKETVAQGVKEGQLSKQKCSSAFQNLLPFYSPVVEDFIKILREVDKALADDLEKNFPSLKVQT
# Sequence of UniProt Q8TC12 (Q8TC12 whole entry, looked up): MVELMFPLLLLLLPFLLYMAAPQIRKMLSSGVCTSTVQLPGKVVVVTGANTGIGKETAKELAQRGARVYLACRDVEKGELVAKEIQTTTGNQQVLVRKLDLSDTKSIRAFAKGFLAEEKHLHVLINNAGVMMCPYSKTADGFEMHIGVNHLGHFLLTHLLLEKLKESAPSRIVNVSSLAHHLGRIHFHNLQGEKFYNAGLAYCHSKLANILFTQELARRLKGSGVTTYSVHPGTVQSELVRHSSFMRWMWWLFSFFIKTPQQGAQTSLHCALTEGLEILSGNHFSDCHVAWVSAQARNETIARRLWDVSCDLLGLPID
# Sequence of UniProt Q6NUM9 (Q6NUM9 whole entry, looked up): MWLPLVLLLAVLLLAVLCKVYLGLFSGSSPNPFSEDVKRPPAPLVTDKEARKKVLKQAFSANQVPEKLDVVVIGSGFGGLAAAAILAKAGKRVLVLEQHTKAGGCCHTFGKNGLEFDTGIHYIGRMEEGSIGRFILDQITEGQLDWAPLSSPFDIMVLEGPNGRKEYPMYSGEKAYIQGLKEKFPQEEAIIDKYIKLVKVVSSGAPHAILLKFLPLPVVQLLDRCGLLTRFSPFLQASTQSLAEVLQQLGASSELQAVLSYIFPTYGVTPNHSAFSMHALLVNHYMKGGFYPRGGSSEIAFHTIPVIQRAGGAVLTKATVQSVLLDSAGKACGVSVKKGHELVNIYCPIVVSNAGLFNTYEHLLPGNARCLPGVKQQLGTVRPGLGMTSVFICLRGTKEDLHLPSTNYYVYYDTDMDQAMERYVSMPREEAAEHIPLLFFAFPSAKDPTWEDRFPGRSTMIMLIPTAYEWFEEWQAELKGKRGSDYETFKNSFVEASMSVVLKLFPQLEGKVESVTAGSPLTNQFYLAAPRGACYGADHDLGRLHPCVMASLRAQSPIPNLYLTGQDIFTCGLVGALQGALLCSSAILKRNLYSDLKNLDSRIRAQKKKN
# Sequence of UniProt P63208 (P63208 whole entry, looked up): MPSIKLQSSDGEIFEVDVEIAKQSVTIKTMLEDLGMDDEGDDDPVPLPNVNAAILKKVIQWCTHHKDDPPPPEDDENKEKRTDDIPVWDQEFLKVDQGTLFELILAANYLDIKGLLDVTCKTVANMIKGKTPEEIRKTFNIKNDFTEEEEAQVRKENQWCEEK
# Sequence of UniProt Q15418 (Q15418 whole entry, looked up): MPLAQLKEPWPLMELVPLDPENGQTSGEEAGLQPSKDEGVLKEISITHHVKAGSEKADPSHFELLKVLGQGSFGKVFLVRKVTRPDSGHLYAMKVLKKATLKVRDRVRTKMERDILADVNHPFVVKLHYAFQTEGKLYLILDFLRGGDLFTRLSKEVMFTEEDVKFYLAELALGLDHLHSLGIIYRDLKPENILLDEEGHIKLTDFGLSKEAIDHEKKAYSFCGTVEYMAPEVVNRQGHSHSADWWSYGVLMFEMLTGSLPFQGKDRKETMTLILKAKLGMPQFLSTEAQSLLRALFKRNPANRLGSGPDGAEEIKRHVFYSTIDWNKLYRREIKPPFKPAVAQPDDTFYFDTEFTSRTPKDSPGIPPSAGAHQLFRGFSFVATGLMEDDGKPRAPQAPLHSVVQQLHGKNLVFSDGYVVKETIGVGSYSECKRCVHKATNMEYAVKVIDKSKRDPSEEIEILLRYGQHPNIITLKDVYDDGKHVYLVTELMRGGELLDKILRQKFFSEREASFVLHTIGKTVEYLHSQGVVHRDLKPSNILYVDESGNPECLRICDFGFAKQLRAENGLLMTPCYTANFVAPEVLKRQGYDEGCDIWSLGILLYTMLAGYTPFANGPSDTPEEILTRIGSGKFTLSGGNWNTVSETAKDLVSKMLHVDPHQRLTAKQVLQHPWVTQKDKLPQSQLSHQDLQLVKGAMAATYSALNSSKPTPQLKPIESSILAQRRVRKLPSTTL
# Sequence of UniProt Q99643 (Q99643 whole entry, looked up): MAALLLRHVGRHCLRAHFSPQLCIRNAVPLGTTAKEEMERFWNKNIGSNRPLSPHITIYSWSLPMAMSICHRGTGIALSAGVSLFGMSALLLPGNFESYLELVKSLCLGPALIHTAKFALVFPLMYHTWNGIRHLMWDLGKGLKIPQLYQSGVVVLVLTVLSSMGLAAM
# Sequence of UniProt Q9HB90 (Q9HB90 whole entry, looked up): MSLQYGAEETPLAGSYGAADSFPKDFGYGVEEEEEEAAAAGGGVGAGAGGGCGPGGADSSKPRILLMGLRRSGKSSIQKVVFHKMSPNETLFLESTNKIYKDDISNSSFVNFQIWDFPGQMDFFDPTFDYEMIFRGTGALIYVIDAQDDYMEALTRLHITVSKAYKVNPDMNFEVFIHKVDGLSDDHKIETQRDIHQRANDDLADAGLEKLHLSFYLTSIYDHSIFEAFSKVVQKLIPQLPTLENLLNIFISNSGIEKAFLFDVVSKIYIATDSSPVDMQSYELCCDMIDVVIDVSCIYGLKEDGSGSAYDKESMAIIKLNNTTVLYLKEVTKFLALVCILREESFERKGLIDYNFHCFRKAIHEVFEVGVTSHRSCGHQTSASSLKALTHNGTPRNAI
# Sequence of UniProt P61586 (P61586 whole entry, looked up): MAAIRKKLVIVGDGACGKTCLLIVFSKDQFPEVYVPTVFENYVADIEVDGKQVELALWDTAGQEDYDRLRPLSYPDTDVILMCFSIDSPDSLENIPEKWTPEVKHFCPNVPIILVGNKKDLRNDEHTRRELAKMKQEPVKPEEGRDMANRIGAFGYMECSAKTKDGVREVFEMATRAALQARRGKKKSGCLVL
row,Target,log2 fold change
1,RPS3 (UniProt P23396),0.069 (inactive)
2,RPS6KA1 isoform 2 (UniProt Q15418),0.004 (inactive)
3,RRAGC (UniProt Q9HB90),-0.07 (inactive)
4,SERINC3 (UniProt Q13530),0.011 (inactive)
5,RBM25 (UniProt P49756),0.02 (inactive)
6,SKP1 (UniProt P63208),-0.052 (inactive)
7,RARS (UniProt P54136),0.325 (inactive)
8,RDH11 (UniProt Q8TC12),0.011 (inactive)
9,RPS15 (UniProt P62841),0.285 (inactive)
10,RPS18 (UniProt P62269),0.148 (inactive)
11,RETSAT (UniProt Q6NUM9),-0.003 (inactive)
12,RMC1 (UniProt Q96DM3),-0.031 (inactive)
13,SAAL1 (UniProt Q96ER3),-0.078 (inactive)
14,RPA1 (UniProt P27694),0.044 (inactive)
15,RAC1 (UniProt P63000),-0.021 (inactive)
16,SDHC (UniProt Q99643),-0.217 (inactive)
17,SERPINA7 (UniProt P05543),0.086 (inactive)

# Compound: CCCS(=O)(=O)Nc1ccc(F)c(C(=O)c2c[nH]c3ncc(-c4ccc(Cl)cc4)cc23)c1F [vemurafenib]
# Assay: as above
# Outline: as §1
row,Target,log2 fold change
1,ROCK2 (UniProt O75116),0.034 (inactive)
2,SCCPDH (UniProt Q8NBX0),-0.016 (inactive)
3,RB1 (UniProt P06400),-0.01 (inactive)
4,RAB3IL1 (UniProt Q8TBN0),0.018 (inactive)
5,SDCBP (UniProt O00560),0.051 (inactive)
6,RTN4IP1 (UniProt Q8WWV3),0.034 (inactive)
7,SGPL1 (UniProt O95470),0.033 (inactive)
8,RPS14 (UniProt P62263),-0.066 (inactive)
9,RAD51 (UniProt Q06609),0.02 (inactive)
10,SH3GLB2 (UniProt Q9NR46),0.058 (inactive)
11,RPS5 (UniProt P46782),-0.034 (inactive)
12,RAD50 isoform 2 (UniProt Q92878),0.027 (inactive)
13,RPS13 (UniProt P62277),-0.144 (inactive)
14,RHOA (UniProt P61586),-0.042 (inactive)
15,SLC12A9 (UniProt Q9BXP2),0.017 (inactive)
16,SCG3 (UniProt Q8WXD2),0.027 (inactive)
17,RSF1 (UniProt Q96T23),0.119 (inactive)

row,Target,log2 fold change
1,RPS3 (UniProt P23396),-0.086 (inactive)
2,RPS6KA1 isoform 2 (UniProt Q15418),0.016 (inactive)
3,RRAGC (UniProt Q9HB90),-0.027 (inactive)
4,SERINC3 (UniProt Q13530),0.083 (inactive)
5,RBM25 (UniProt P49756),0.019 (inactive)
6,SKP1 (UniProt P63208),-0.036 (inactive)
7,RARS (UniProt P54136),-0.018 (inactive)
8,RDH11 (UniProt Q8TC12),0.042 (inactive)
9,RPS15 (UniProt P62841),-0.117 (inactive)
10,RPS18 (UniProt P62269),-0.125 (inactive)
11,RETSAT (UniProt Q6NUM9),-0.03 (inactive)
12,RMC1 (UniProt Q96DM3),0.061 (inactive)
13,SAAL1 (UniProt Q96ER3),-0.017 (inactive)
14,RPA1 (UniProt P27694),0.039 (inactive)
15,RAC1 (UniProt P63000),-0.046 (inactive)
16,SDHC (UniProt Q99643),0.128 (inactive)
17,SERPINA7 (UniProt P05543),-0.06 (inactive)
